Calls of active or inactive are those of the source. The call rests on the fitted dose curve; in most records, active means well fitted inhibition curve with a large enough effect; inconclusive means small, poorly fitted or top-dose-only effect; inactive means no such curve, though single readings can be large or run the other way.
Test: qHTS assay for measurement of the activity of small molecule inhibitors on Zika virus induced Caspase-3 activity in human astrocytoma cells (AID 1224859);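 further: plate controls were ZIKV-infected untreated cells for no effect and uninfected cells for full effect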
Details: SNB-19 ZIKV-induced caspase-3/7, luminescence, 6 h; series mostly up to 45.7 µM
Excerpt: National Center for Advancing Translational Sciences [NCATS]
Johns Hopkins University School of Medicine
Increase in the Caspase-3 activity indicates an activation of apoptosis cell death pathway caused by Zika virus infection in certain types of neuronal cells including human neural progenitor cells (hNPCs), astrocytes, and astrocytoma cell line (SNB-19). This cell-based caspase-3 activity assay measures the increased caspase-3 activity in the astrocytoma cell line (SNB-19) after a 6-hour Zika virus infection with a luminescence readout. A decrease in the luminescence signal in this assay by small molecule treatment indicates an inhibitory effect of that small molecule on the Zika virus induced caspase-3 activity that may correlate with its effect on reduction of Zika virus caused cell death.
The medium for SNB-19 cells is composed of RPMI 1640 (ATCC, Cat.# 30-2001), 10% fetal bovine serum (FBS) (GE healthcare Life Sciences, Cat.# SH30071.03), and 1% Pen/Strep (Gibco, Cat.# 15140-122). A Caspase-Glo 3/7 assay kit (catalog number G8092; Promega, Madison, WI) was used to detect caspase-3 activity induced by Zika virus infection in human cells. The reagent mixture was reconstituted as described in the protocol from the manufacturer. Polystyrene tissue culture treated and PDL coated white plates were obtained from Greiner Bio-One (Monroe, NC). Cells were seeded in 384- or 1536-well assay plates and cultured at 37 C with 5% CO2 for 16 to 20 hours. The typical cell seeding density in the 1536-well plate assay is 250 cells/well in 3ul medium for SNB-19 cells in tissue culture treated plates. Compounds were added to cells and incubated for one hour before addition of ZIKV solution to cells (2 FFU/cell). After incubation at 37 C with 5% CO2 for 6 hours, the reagent mixture of Caspase-Glo 3/7 assay kit was added to each well, followed by incubation at room temperature for 30 minutes. The luminescence intensity of the assay plates was measured using a ViewLux plate reader (PerkinElmer). Data were normalized by using the cell-containing wells without ZIKV as a negative control (0% induction of caspase 3/7 activity) and wells containing ZIKV infected cells (Caspase-3 activity induced) as a positive control (100% induction of caspase 3 activity). The percentage inhibitions of the increased Caspase-3 activity by small molecule inhibitors were then calculated.

| SMILES | outcome | activity change, negative = inhibition |
| --- | --- | --- |
| CC(=C(CCOC(=O)C(C)C)SSC(CCOC(=O)C(C)C)=C(C)N(C=O)Cc1cnc(C)nc1N)N(C=O)Cc1cnc(C)nc1N | inactive | – |
| C/C=C/c1ccc(O)c(OC)c1 | inactive | – |
| C[C@H]1[C@H]2CC[C@H]3[C@@H]4CC=C5C[C@@H](N(C)C)CC[C@]5(C)[C@H]4CC[C@]23CN1C | inactive | – |
| COc1cc(C(=S)N2CCOCC2)ccc1O | inactive | – |
| CC(C)[C@@H]1CC[C@@H](C)CC1=O | inactive | – |
| CC(=O)NC(=O)c1ccccc1O | inactive | – |
| N=C(N)N1CCc2ccccc2C1 | – | -0.144% [at 4.53 µM] (inactive) |
| OCCOCCN1CCN(C2=Nc3ccccc3Sc3ccccc32)CC1 | inactive | – |
| O=C(O)C1(C(=O)O)CCC1.[NH2-].[NH2-].[Pt+2] | inactive | – |
| C[C@]12CCC(=O)C=C1C=C[C@@H]1[C@@H]2CC[C@@]2(C)[C@H]1CC[C@@]21CCC(=O)O1 | inactive | – |
| O=C1C(CCS(=O)c2ccccc2)C(=O)N(c2ccccc2)N1c1ccccc1 (stereo not given) | inactive | – |
| CCOC(=O)c1c(N)sc2c1CCN(Cc1ccccc1)C2 | inactive | – |
| CCCc1ncc(C[n+]2ccccc2C)c(N)n1 | inactive | – |
| O=C1OC2(c3ccccc31)c1cc(Br)c(O)c(Br)c1Oc1c2cc(Br)c(O)c1Br | inactive | – |
| O=C1c2cccc3c2[C@H](CCC3)CN1[C@@H]1CN2CCC1CC2 | inactive | – |
| O=[N+]([O-])c1cccc(S(=O)(=O)NCCNS(=O)(=O)c2cccc([N+](=O)[O-])c2)c1 | inactive | – |
| CN1CCN(c2cc3c(cc2F)c(=O)c(C(=O)O)cn3-c2ccc(F)cc2)CC1 | inactive | – |
| CN1CCN(C2=Nc3cc(F)ccc3Cc3ccccc32)CC1 | inactive | – |
| N#C/C(=C1\SCC(c2ccccc2Cl)S1)n1ccnc1 (stereo not given) | inactive | – |
| Nc1nc(-c2ccccc2)c(Br)c(=O)[nH]1 | inactive | – |

| SMILES | outcome | activity change, negative = inhibition |
| --- | --- | --- |
| CN1CCN(C2=Nc3ccccc3Sc3ccc(Cl)cc32)CC1 | inactive | – |
| O=C1C(=O)c2ccccc2C(O)=C1C1CCC(c2ccc(Cl)cc2)CC1 (stereo not given) | inactive | – |
| C=CCN1CCc2nc(N)sc2CC1 | inactive | – |
| CCCCCCCCCCCCCCCCO | inactive | – |
| CC(=O)Nc1ccc(OC(=O)c2ccccc2OC(C)=O)cc1 | inactive | – |
| CCCCN=C(N)N=C(N)N | inactive | – |
| CC(C)NCC(O)c1ccc2ccccc2c1 (stereo not given) | inactive | – |
| CC(C)[N+](C)(C)CC(O)COc1cccc2ccccc12 (stereo not given) | inactive | – |
| O=C(Nc1ccc([N+](=O)[O-])cc1)Nc1ccc([N+](=O)[O-])cc1 | inactive | – |
| COc1cc(O)c(C(=O)c2ccccc2)cc1S(=O)(=O)O | inactive | – |
| COP(=O)(OC)OC(c1ccc(Cl)cc1)P(=O)(OC)OC (stereo not given) | inactive | – |
| COc1cc([C@H]2Oc3cc([C@H]4Oc5cc(O)cc(O)c5C(=O)[C@@H]4O)ccc3O[C@@H]2CO)ccc1O | inactive | – |
| CCCCNC(=O)NS(=O)(=O)c1ccc(N)cc1 | inactive | – |
| CN=C(N)NCCC[C@H](N)C(=O)O | inactive | – |
| C=C[C@@]1(C)CC(=O)[C@]2(O)[C@@]3(C)[C@@H](O)CCC(C)(C)[C@@H]3[C@H](O)[C@H](OC(C)=O)[C@@]2(C)O1 | inactive | – |
| CCOC(=O)[C@H](CCc1ccccc1)N[C@@H](C)C(=O)N1[C@H](C(=O)O)C[C@@H]2CCC[C@@H]21 | inactive | – |
| CCOC(=O)[C@@](C)(N)Cc1ccc(O)c(O)c1 | inactive | – |
| CCCCNc1ccc(C(=O)OCCOCCOCCOCCOCCOCCOCCOCCOCCOC)cc1 | inactive | – |
| c1ccc(CC2=NCCN2)cc1 | inactive | – |
| N/C(=N\N=C\c1ccc(Cl)cc1)N/N=C/c1ccc(Cl)cc1 | inactive | – |

From PubChem BioAssay (NCATS)
